Records with an inconclusive call do not appear. Entries that show only a call come without a potency. Active and inactive are the calls of the source. The call rests on the fitted dose curve; in most records, active means well fitted cell-killing curve with a large enough effect in the repeat runs; inconclusive means weak or mixed curves, or effect the other way; inactive means flat fitted curve, though single readings scatter.
Key:
[1] = cAMP Responsive Elements (CRE) small molecule antagonists, cell-based qHTS assay: qHTS cell viability counter screen (AID 2060913); further: nearly all actives have a fitted effect of over 40% in size; further: potency means the concentration at half of the fitted maximal effect
Outline: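 Cytotoxicity read in the same wells as the CRE-bla HEK293T antagonist assay: after 3 h compound with 0.25 uM NKH477 final and 2 h beta-lactamase substrate, CellTiter-Glo luminescence measured.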

[2] = cAMP Responsive Elements (CRE) small molecule agonists, cell-based qHTS assay: qHTS cell viability counter screen (AID 2060914); further: nearly all actives have a fitted effect of over 50% in size
Outline: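 Cytotoxicity was measured as ATP luminescence (CellTiter-Glo, 30 min at room temperature) in the same wells as the CRE-bla FRET read-out. HEK293T CRE-bla cells had 3 h compound exposure at 37C/5% CO2.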

SMILES	Potency [1]	Potency [2]
O=C1OC(=O)c2ccccc21	inactive	inactive
COc1ccccc1OCC1CNC(=O)O1 (centres undefined)	inactive	inactive
CN(C)CCCOC1(Cc2ccccc2)CCCCCC1	inactive	inactive
CCOCCO	inactive	inactive
COc1ccc2[nH]c(S(=O)Cc3ncc(C)c(OC)c3C)nc2n1 (centres undefined)	inactive	inactive
CC1(C)O[C@H]2CC(=O)OC[C@]23[C@H]2CC[C@@]4(C)[C@H](c5ccoc5)OC(=O)[C@H]5O[C@]54[C@]2(C)C(=O)C[C@@H]13	inactive	inactive
CC(C)CCOCc1ccccc1	inactive	inactive
C[Si](C)(C)N[Si](C)(C)C	inactive	inactive
CCCCCCCCCC/C=C/C#N	inactive	inactive
CCc1ccccc1CC	inactive	inactive
Cc1ccc(C2OC[C@@H]3OC(c4ccc(C)cc4)O[C@H]([C@H](O)CO)[C@@H]3O2)cc1 (some centres undefined)	inactive	inactive
CC(=O)CC(=O)c1ccccc1	inactive	inactive
CC(C)CCCCCCN	inactive	inactive
CCCCOCC(C)OCC(C)O (centres undefined)	inactive	inactive
Cc1ccc(C)c(OCCCC(C)(C)C(=O)O)c1	inactive	inactive
O=S1OCCO1	inactive	inactive
C/C=C(\C)C(=O)OC/C=C(\C)CCC=C(C)C	inactive	inactive
Cc1cccc(C)n1	inactive	inactive
C=C(C)[C@@H]1CC=C(C)C(=O)C1	inactive	inactive
Clc1nc(C(Cl)(Cl)Cl)c(Cl)c(Cl)c1Cl	inactive	inactive
COc1cc(Nc2c(C#N)cnc3cc(OCCCN4CCN(C)CC4)c(OC)cc23)c(Cl)cc1Cl	inactive	inactive
O=c1c2ccccc2oc2ccccc12	inactive	inactive
CN(C)CCCN1c2ccccc2Sc2ccccc21	inactive	inactive

SMILES	Potency [1]	Potency [2]
Cc1ccc(Nc2c(F)cccc2Cl)c(CC(=O)O)c1	inactive	inactive
C1CCC2=NCCCN2CC1	inactive	inactive
COc1ccc(OC)c(N=Nc2c(O)ccc3ccccc23)c1	inactive	inactive
O=C(O)Cc1c[nH]c2ccccc12	inactive	inactive
C=C[Si](OCC)(OCC)OCC	inactive	inactive
CC(C)(N)CO	inactive	inactive
O=C(O)CCSSCCC(=O)O	inactive	inactive
CC(=O)OC/C=C(/C)CCC=C(C)C	inactive	inactive
Cc1ccccc1N1CCN(CCc2nnc3n2CCCC3)CC1	inactive	inactive
CN(C)[C@@H]1C(=O)C(C(N)=O)=C(O)[C@@]2(O)C(=O)C3=C(O)c4c(O)ccc(Cl)c4[C@@H](O)[C@H]3C[C@@H]12	inactive	inactive
O=S(=O)(O)c1ccc2cc(O)ccc2c1	inactive	inactive
C=CC(=O)OCCOc1ccccc1	inactive	inactive
CC(C)C[C@H](NC(=O)OCC1c2ccccc2-c2ccccc21)C(=O)O	inactive	inactive
OCCc1ccccc1	inactive	inactive
CCC=CC#N	inactive	inactive
CC(CC=O)CCCC(C)(C)O (centres undefined)	inactive	inactive
CC[C@H](NC(C)C)[C@H](O)c1ccc(O)c2[nH]c(=O)ccc12	inactive	inactive
CCCCCC1CCCC(=O)O1 (centres undefined)	inactive	inactive
Cc1ncc([C@@H](CCCCCCc2ccc3c(n2)NCCC3)CC(=O)O)cn1	inactive	inactive
COc1cccc2sc(N)nc12	inactive	inactive
COc1cc(Cc2cnc(N)nc2N)cc(OC)c1OC	inactive	inactive
Cc1cc(C)c(O)c(C)c1	inactive	inactive
C=C(C)[C@@H]1CC=C(C)CC1	inactive	inactive

SMILES	Potency [1]	Potency [2]
CCCCCCCCCCCCOCC1CO1 (centres undefined)	inactive	inactive
O=C(O)Cc1csc(-c2ccc(Cl)cc2)n1	inactive	inactive
CC(C)(C#N)Nc1nc(Cl)nc(NC2CC2)n1	inactive	inactive
CC(=O)Oc1ccc(C2(c3ccc(OC(C)=O)cc3)C(=O)Nc3ccccc32)cc1	inactive	inactive
CCCCCCOc1cc(C)c(O)c(C)c1C	55.1 µM (active)	inactive
CC(=O)OC1CCCCC1C(C)(C)C (centres undefined)	inactive	inactive
CCC(C)C(=O)OCCc1ccccc1 (centres undefined)	inactive	inactive
COc1ccc(CCN(C)CCCC(C#N)(c2cc(OC)c(OC)c(OC)c2)C(C)C)cc1OC (centres undefined)	inactive	inactive
O=c1n(CCCN2CCN(c3cccc(Cl)c3)CC2)nc2ccccn12	inactive	inactive
Cc1ccc(S(=O)(=O)N=C=O)cc1	inactive	inactive
CC(C)(C)C(=O)C1C(=O)c2ccccc2C1=O	inactive	inactive
CCCCCCCCCCCCC(=O)O	inactive	inactive
O=C(O)CP(=O)(O)O	inactive	inactive
CCOC(=O)c1ncn2c1CN(C)C(=O)c1cc(F)ccc1-2	inactive	inactive
CCOC(=O)n1ccn(C)c1=S	inactive	inactive
O=S(=O)(O)c1cc(S(=O)(=O)O)c2c(N=Nc3ccccc3)c(O)ccc2c1	inactive	inactive
CC(=O)NCCCCCC(=O)O	inactive	inactive
CC(C)c1ccc2ncccc2c1	inactive	inactive
CCCCCCCCOC(=O)c1ccc(O)cc1	inactive	inactive
CC[C@H]1CC[C@H](NCc2cc3c(cc2OC)[C@H]2C[C@H]2C(=O)N3C)[C@H](c2ccccc2)N1	inactive	inactive
C=CCON/C(CCC)=C1\C(=O)CC(C)(C)C(C(=O)OC)=C1O	inactive	inactive

Reference: PubChem BioAssay (Tox21)
